Results published in the supplement of paper PMC7366291.
Counter-ions that a name gives are not always drawn. ± gives the standard deviation.

These molecules were tested on Danio rerio Tg(wt1b:EGFP) embryo, pronephros (assay: glomerular separation, fold change vs DMSO control; higher = glomeruli further apart (abnormal)). Conditions: 25 µM; exposure: 24-48 hpf.
Method in brief: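 Distances and angles describing the pronephros were computed by a Fiji macro from 16 reference points set manually on maximum projections of dorsal images. These images came from dechorionated Tg(wt1b:EGFP) zebrafish embryos held in agarose-filled 96-well plates after exposure to 25 μM compound in 0.5% DMSO, in HEPES-buffered E3 with 0.003% PTU, from 24 to 48 hpf at 28.5°C. Any value more than 2 SD from the feature mean was excluded. Features are stated as fold change relative to the mean of same-day DMSO-treated embryos.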
In the case of `CC(C)c1cccc(C(C)C)c1O` [Propofol], the glomerular separation is reported as 0.693 ± 0.2.
`CC(CCc1ccccc1)NC(C)C(O)c1ccc(O)cc1` (stereo not given) [Nylidrin] gave a glomerular separation of 0.871 ± 0.34.
Molecule `CCC(C)C1O[C@]2(C=C[C@@H]1C)C[C@@H]1CC(C/C=C(\C)[C@@H](OC3C[C@H](OC)[C@@H](OC4C[C@H](OC)[C@@H](O)[C@H](C)O4)[C@H](C)O3)[C@@H](C)/C=C/C=C3\COC4[C@H](O)C(C)=CC(C(=O)O1)[C@]34O)O2` (stereo not given in full) [Avermectin B1a] has a glomerular separation of 2.03 ± 1.1.
`CC(C)[N+](C)(CCC(C(N)=O)(c1ccccc1)c1ccccc1)C(C)C` [Isopropamide iodide] gave a glomerular separation of 0.996 ± 0.45.
`C=CCN1CC[C@]23c4c5ccc(O)c4O[C@H]2C(=O)CC[C@@]3(O)[C@H]1C5` [Naloxone hydrochloride] was tested, and the glomerular separation was 0.981 ± 0.33.
Molecule `CC(=O)OC1CN2CCC1CC2` (stereo not given) [Aceclidine Hydrochloride] has a glomerular separation of 0.978 ± 0.38.
In the case of `CCC1(CC)C(=O)C=CNC1=O` [Pyrithyldione], the glomerular separation is reported as 0.785 ± 0.31.
With `C=C1CC[C@@]2(O)[C@H]3Cc4ccc(O)c5c4[C@@]2(CCN3CC2CC2)[C@H]1O5` [Nalmefene hydrochloride] the glomerular separation was 0.938 ± 0.31.
Work on `CN1C[C@H](C(=O)N[C@]2(C)O[C@@]3(O)[C@@H]4CCCN4C(=O)[C@H](Cc4ccccc4)N3C2=O)C[C@@H]2c3cccc4[nH]cc(c34)C[C@H]21` [Dihydroergotamine tartrate] yielded a glomerular separation of 1.15 ± 0.56.
In the case of `C#CCN(C)[C@H](C)Cc1ccccc1` [Selegiline hydrochloride], the glomerular separation is reported as 0.996 ± 0.51.
For `C[C@]12N[C@H](Cc3ccccc31)c1ccccc12` [Dizocilpine maleate], the glomerular separation was 0.888 ± 0.31.
In the case of `CN1[C@@H]2CC[C@H]1C[C@@H](OC1c3ccccc3CCc3ccccc31)C2` [Deptropine citrate], the glomerular separation is reported as 0.934 ± 0.35.
Work on `CN1[C@@H]2CC[C@H]1C[C@@H](OC(=O)[C@H](CO)c1ccccc1)C2` [Hyoscyamine (L)] yielded a glomerular separation of 0.956 ± 0.51.
`CC(C)C[C@H](CN)CC(=O)O` [Pregabalin] was tested, and the glomerular separation was 1.1 ± 0.25.
Work on `CC(=O)[C@H]1CC[C@H]2[C@@H]3CC[C@H]4C[C@H](O)CC[C@]4(C)[C@H]3C(=O)C[C@]12C` [Alfaxalone] yielded a glomerular separation of 0.896 ± 0.36.
`CC(=O)NC1CCSC1=O` (racemic) [N-Acetyl-DL-homocysteine Thiolactone] was tested, and the glomerular separation was 0.761 ± 0.24.
`CNC(=O)Oc1ccc2c(c1)[C@]1(C)CCN(C)[C@@H]1N2C` [Eserine hemisulfate salt] was tested, and the glomerular separation was 1.12 ± 0.17.
For `CC[C@@H](CO)NC(=O)[C@@H]1C=C2c3cccc4[nH]cc(c34)C[C@H]2N(C)C1` [Methylergometrine maleate], the glomerular separation was 1.12 ± 0.46.
For `C[N+]1(C)CCCC(OC(=O)C(O)(c2ccccc2)c2ccccc2)C1` (stereo not given) [Mepenzolate bromide], the glomerular separation was 1.4 ± 0.8.
`CN1CCC2(C)c3cc(O)ccc3N(C)C12` (single isomer, unassigned; (-)) [(-)-Eseroline fumarate salt] gave a glomerular separation of 0.883 ± 0.34.
Molecule `CC(C)(C)NCC(O)c1cc(Cl)c(N)c(Cl)c1` (stereo not given) [Clenbuterol hydrochloride] has a glomerular separation of 1.04 ± 0.33.
With `C=CCC1(CC(C)C)C(=O)NC(=O)NC1=O` [Butalbital] the glomerular separation was 0.97 ± 0.31.
In the case of `CC(C)(N)Cc1ccccc1` [Phentermine hydrochloride], the glomerular separation is reported as 0.886 ± 0.21.
For `Oc1ccc2c3c1O[C@H]1[C@@H](O)CC[C@@]4(O)[C@@H](C2)N(CC2CCC2)CC[C@]314` [Nalbuphine hydrochloride], the glomerular separation was 0.874 ± 0.27.
In the case of `CO[C@]12C[C@@H](COC(=O)c3cncc(Br)c3)CN(C)[C@@H]1Cc1cn(C)c3cccc2c13` [Nicergoline], the glomerular separation is reported as 1.02 ± 0.39.
With `COc1ccc(CN2CCNCC2)c(OC)c1OC` [Trimetazidine dihydrochloride] the glomerular separation was 0.91 ± 0.3.
`CC(C)(C)NCC(O)c1ccccc1Cl` (stereo not given) [Tulobuterol] showed a glomerular separation of 1.02 ± 0.37.
`CC[C@@H](C(N)=O)N1CCCC1=O` [Levetiracetam] showed a glomerular separation of 0.937 ± 0.41.
`C=CC[C@]1(O)CC[C@H]2[C@@H]3CCC4=CC(=O)CCC4=C3C=C[C@@]21C` [Altrenogest] was tested, and the glomerular separation was 1.44 ± 0.77.
Molecule `CN[C@@H]1[C@@H](O)[C@@H](O[C@@H]2[C@@H](O)[C@H](O[C@H]3O[C@H](CN)CC[C@H]3N)[C@@H](N)C[C@H]2N)OC[C@]1(C)O.CN[C@@H]1[C@@H](O)[C@@H](O[C@@H]2[C@@H](O)[C@H](O[C@H]3O[C@H]([C@@H](C)N)CC[C@H]3N)[C@@H](N)C[C@H]2N)OC[C@]1(C)O.CN[C@@H]1[C@@H](O)[C@@H](O[C@@H]2[C@@H](O)[C@H](O[C@H]3O[C@H]([C@@H](C)NC)CC[C@H]3N)[C@@H](N)C[C@H]2N)OC[C@]1(C)O` [Gentamicine sulfate] has a glomerular separation of 0.941 ± 0.25.
In the case of `COc1ccc(CCN)cc1OC` [Homoveratrylamine], the glomerular separation is reported as 1.13 ± 0.38.
With `COc1ccc2c(c1)[C@]13CCCC[C@@H]1[C@H](C2)N(C)CC3` [Dextromethorphan hydrobromide monohydrate] the glomerular separation was 1.03 ± 0.23.
`c1ccc2c(c1)OCC(C1=NCCN1)O2` (stereo not given) [Idazoxan hydrochloride] showed a glomerular separation of 0.851 ± 0.4.
For `O=C(NCNC(=O)NC1C(=O)NC(=O)N1CO)NC1C(=O)NC(=O)N1CO` (stereo not given) [Imidurea], the glomerular separation was 0.876 ± 0.2.
`O=P1(NCCCl)OCCCN1CCCl` (stereo not given) [Ifosfamide] was tested, and the glomerular separation was 1.05 ± 0.39.
